Laboratory results from PubChem BioAssay (NCI).
The panel holds about 83,000 compounds, 20% with a hit somewhere; the sample as a whole holds those more often.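 Negative percent growth values reflect cell death: -40 means 40% of the cells present at the start died, and -100 means all died.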 Activity calls are given as the source filed them. Rule for the calls: active = growth percent below 10; inactive = the rest.

What was measured:
Assay in all cases: NCI-60 one-dose screen, 48 h (100 = growth as untreated, 0 = no growth, -100 = all killed)
Details in all cases: 10 µM unless noted
DU-145 prostate = system: DU-145 prostate
K-562 leukemia = system: K-562 leukemia
MALME-3M melanoma = system: MALME-3M melanoma
MDA-MB-231 breast = system: MDA-MB-231 breast
RXF 393 renal = system: RXF 393 renal
SF-268 CNS = system: SF-268 CNS
SF-295 CNS = system: SF-295 CNS
SF-539 CNS = system: SF-539 CNS
UACC-257 melanoma = system: UACC-257 melanoma
HCT-15 colon = system: HCT-15 colon
HT29 colon = system: HT29 colon
SNB-75 CNS = system: SNB-75 CNS
SNB-19 CNS = system: SNB-19 CNS
U251 CNS = system: U251 CNS
PC-3 prostate = system: PC-3 prostate
SK-MEL-5 melanoma = system: SK-MEL-5 melanoma
UACC-62 melanoma = system: UACC-62 melanoma
LOX IMVI melanoma = system: LOX IMVI melanoma
SK-MEL-28 melanoma = system: SK-MEL-28 melanoma

Measured: growth

Cc1ccc(-n2cc(/C=N/NC(=O)c3ccncc3)c(-c3ccc(S(C)(=O)=O)cc3)n2)cc1
inactive: DU-145 prostate 97.3% | K-562 leukemia 32.3% | MALME-3M melanoma 68.7% | MDA-MB-231 breast 79.5% | RXF 393 renal 103% | SF-268 CNS 100% | SF-295 CNS 102% | SF-539 CNS 91.8% | UACC-257 melanoma 96.5% | HCT-15 colon 37% | HT29 colon 76.6% | SNB-75 CNS 95.7% | SNB-19 CNS 89.9% | U251 CNS 97.5% | PC-3 prostate 81.5% | SK-MEL-5 melanoma 94.5% | UACC-62 melanoma 76.9% | LOX IMVI melanoma 74% | SK-MEL-28 melanoma 93.4%

O=C(CCC(=O)N1CCOCC1)OCCCCCCSc1ccc([N+](=O)[O-])c2nonc12
active: DU-145 prostate -91.9% | K-562 leukemia 6.53% | MALME-3M melanoma -81.2% | MDA-MB-231 breast -39.8% | RXF 393 renal -62% | SF-268 CNS -9.47% | SF-295 CNS -12.5% | SF-539 CNS -88.4% | UACC-257 melanoma -25.7% | HCT-15 colon -67.4% | HT29 colon -34.2% | U251 CNS -29.8% | PC-3 prostate 2.96% | UACC-62 melanoma -64.6% | LOX IMVI melanoma -82.2% | SK-MEL-28 melanoma -36.9%
inactive: SNB-75 CNS 36.4% | SNB-19 CNS 25.1% | SK-MEL-5 melanoma 27.9%

COc1ccc(-n2c(/C=C3\C(=O)Nc4ccccc43)ccc2CO)cc1
inactive: DU-145 prostate 106% | K-562 leukemia 90.9% | MALME-3M melanoma 72.2% | MDA-MB-231 breast 95% | RXF 393 renal 99.7% | SF-268 CNS 99.2% | SF-295 CNS 105% | SF-539 CNS 97.5% | UACC-257 melanoma 105% | HCT-15 colon 89.7% | HT29 colon 105% | SNB-75 CNS 101% | SNB-19 CNS 90% | U251 CNS 95.1% | PC-3 prostate 96.4% | SK-MEL-5 melanoma 94.5% | UACC-62 melanoma 83.3% | LOX IMVI melanoma 94.6% | SK-MEL-28 melanoma 101%

NS(=O)(=O)c1ccc(Nc2nc(N/N=C/c3ccc(Cl)cc3)nc(Nc3ccccc3)n2)cc1
active: RXF 393 renal -11.5%
inactive: DU-145 prostate 72.7% | K-562 leukemia 59.9% | MALME-3M melanoma 88.3% | MDA-MB-231 breast 86.7% | SF-268 CNS 73.7% | SF-295 CNS 58.6% | SF-539 CNS 53.8% | UACC-257 melanoma 89.5% | HCT-15 colon 76.4% | HT29 colon 34.2% | SNB-75 CNS 94.3% | SNB-19 CNS 81.8% | U251 CNS 54.6% | PC-3 prostate 51.7% | SK-MEL-5 melanoma 69.1% | UACC-62 melanoma 74.9% | LOX IMVI melanoma 60.4% | SK-MEL-28 melanoma 75.3%

COC(=O)C(Cc1ccccc1)Nc1nc(NC(Cc2ccccc2)C(=O)OC)nc(N2CCOCC2)n1 (configuration not stated)
inactive: DU-145 prostate 112% | K-562 leukemia 91.6% | MALME-3M melanoma 105% | MDA-MB-231 breast 103% | RXF 393 renal 113% | SF-268 CNS 103% | SF-295 CNS 108% | SF-539 CNS 98% | UACC-257 melanoma 103% | HCT-15 colon 106% | HT29 colon 101% | SNB-75 CNS 90.5% | SNB-19 CNS 104% | U251 CNS 105% | PC-3 prostate 103% | SK-MEL-5 melanoma 98.7% | UACC-62 melanoma 90.2% | LOX IMVI melanoma 105% | SK-MEL-28 melanoma 109%

COc1cc(OC)c(/C=C/S(=O)(=O)Cc2ccc(OC)c(NC(=O)CCC(=O)NO)c2)c(OC)c1
inactive: DU-145 prostate 14.4% | K-562 leukemia 12.6% | MALME-3M melanoma 64.1% | MDA-MB-231 breast 26% | SF-268 CNS 30.4% | UACC-257 melanoma 59.5% | SNB-75 CNS 31.6% | SNB-19 CNS 23% | U251 CNS 14.6% | PC-3 prostate 28.7% | UACC-62 melanoma 13.8% | LOX IMVI melanoma 10.4% | SK-MEL-28 melanoma 60%
active: RXF 393 renal 6.03% | SF-295 CNS 8.21% | SF-539 CNS -4.79% | HCT-15 colon 8.57% | HT29 colon 3.2% | SK-MEL-5 melanoma -31.6%

O=C1CC(=O)N2CSCN(C(c3ccccc3)c3nc4ncncc4[nH]3)C2=N1 (configuration not stated)
inactive: DU-145 prostate 110% | K-562 leukemia 102% | MALME-3M melanoma 80.5% | MDA-MB-231 breast 101% | RXF 393 renal 105% | SF-268 CNS 103% | SF-295 CNS 99.1% | SF-539 CNS 99.1% | UACC-257 melanoma 108% | HCT-15 colon 100% | HT29 colon 106% | SNB-75 CNS 99.8% | SNB-19 CNS 93.8% | U251 CNS 97.9% | PC-3 prostate 98% | SK-MEL-5 melanoma 105% | UACC-62 melanoma 97% | LOX IMVI melanoma 108% | SK-MEL-28 melanoma 117%

CNC(=O)c1cc(N2CCc3cc(NC(=O)Nc4ccc(Cl)c(C(F)(F)F)c4)ccc32)ccn1
inactive: DU-145 prostate 63.6% | K-562 leukemia 33.7% | MALME-3M melanoma 64.5% | MDA-MB-231 breast 67.2% | SF-268 CNS 70.1% | SF-295 CNS 26.5% | SF-539 CNS 48.8% | UACC-257 melanoma 72.7% | HCT-15 colon 28% | HT29 colon 61.2% | SNB-75 CNS 93.3% | SNB-19 CNS 61.4% | U251 CNS 52.4% | PC-3 prostate 29% | SK-MEL-5 melanoma 46.6% | UACC-62 melanoma 51.8% | LOX IMVI melanoma 64.7% | SK-MEL-28 melanoma 66.9%
active: RXF 393 renal -8.94%
